The structures appear in SMILES notation. In all, about 69,000 compounds went through this assay and about 8,600 (12%) showed an effect of 50% or more. Shown is part of a subset that was picked to be rich in strong results.

In the assay the test system is Plasmodium berghei. Description: Screen against P. berghei liver stage (PbLuc), transformed with Luciferase, at 10uM. The note with it: tested at 10 uM. Format: functional, HepG2.
`COc1ccc2[nH]cc(C(=O)N3C[C@@H](O)[C@H](N4CCOCC4)C3)c2c1`: the INHIBITION is reported as 29.5%.
In the case of `O=C(NCC1(COc2cnccn2)C[C@@H](O)[C@@H](O)C1)C1CC1` (stereo partly drawn), the INHIBITION worked out at 18.2%.
For `Cc1cc(C)n(CC2CCCCN2C(=O)c2ccc(C(N)=O)cc2)n1` (stereo not drawn), the INHIBITION came out at -10.6%.
For `O=C(CCc1nnc2ccccn2c1=O)NCc1ccc2c(c1)OCO2`, the INHIBITION turned out to be 57%.
For `CN1CCN(S(=O)(=O)c2cccc(S(=O)(=O)C3CCS(=O)(=O)C3)c2)CC1` (stereo not drawn) the value was 46.7%.
Turning to `CCC(C)CS(=O)(=O)NC(=O)C1CC1` (stereo not drawn), the INHIBITION amounted to 2.39%.
For `Fc1cccc(CN2CCOCC3(CCN(C4CCOCC4)C3)C2)c1` (stereo not drawn) the value was 58.1%.
For `CCN(CC)Cc1ccc(C(=O)NC2CCc3cc(F)ccc32)o1` (stereo not drawn), the INHIBITION was 9.91%.
Consider `Fc1ccc(F)c(CN2CCC(c3n[nH]c4ncccc34)CC2)c1`, for which the INHIBITION is reported as -10.5%.
On to `O=C(c1ccncc1)N1CCCC(c2cc(C(F)F)n3ncnc3n2)C1` (stereo not drawn), for which the INHIBITION came to 35.2%.
Turning to `O=C(O)CCCc1ccc2c(c1)CC(=O)N2`, the INHIBITION is 24.2%.
Then `c1ccc(CN2CCN3C[C@H](Oc4cccnc4)C[C@H]3C2)nc1`, with 41.2%; and `Cc1nn(CC(C)C)c(N(C)C)c1CNCCC(=O)NC(C)C`, with 13%.
In the case of `NC(=O)CNC(=O)c1cc(Cn2cnc3ccccc32)[nH]n1`, the INHIBITION is listed as -72.5%.
Consider `CSCc1cc(F)ccc1CNC(=O)N1CCCC1`, for which the INHIBITION was found to be -110%.
For `CC(C)CC(=O)N1CCC(c2nnc3n2CCCCC3)CC1` the value was -16.5%.
Then `CC(C)CC(CNC(=O)NCc1cc[nH]n1)N1CCOCC1` (stereo not drawn), with 52%; and `Cc1nc(CC(=O)NS(=O)(=O)c2cccc3cnccc23)cs1`, with 6.33%.
Consider `O=C(NCC1CC2(CO1)CN(Cc1cccs1)C2)C1CCC1` (stereo not drawn), for which the INHIBITION stood at 27.6%.
Take `CC(C)(N)c1cn(C2CCN(C3CCSCC3)CC2)nn1`: the INHIBITION was found to be -7.77%.
With `Cc1occc1C(=O)N1CCO[C@H]2[C@H](Oc3cccnc3)CC[C@@H]21`, the INHIBITION is reported as 18.6%.
For `O=C(NCC1CN(c2ncccn2)Cc2nccn2C1)c1cccnc1` (stereo not drawn) the value was -86.4%; for `Fc1ccc(N2CCC3(CC2)CC(OCc2cccnc2)CO3)cc1` (stereo not drawn), 33.4%.
For `CC1(C(=O)NCc2cc(F)cc(F)c2)CCOCC1` the value was 37.5%; for `O=S(=O)(CCN1CCCCC1Cn1cncn1)c1ccccc1` (stereo not drawn), -8.11%.
Take `Cc1cc(=O)n(CCNS(=O)(=O)c2ccccc2)cn1`: the INHIBITION came out at 31.3%.
`O=C(O)CN(C(=O)c1ccccc1)[C@H]1C[C@H]2CCOC[C@H]2C1`: the INHIBITION was found to be -6.53%.
For `CN(C)c1cncc(C2CCN(CC(N)=O)CC2)n1` the value was 31.6%; for `Cc1ccc(C(=O)Oc2cc(=O)n3cccc(C)c3n2)cc1`, 59.8%.
Then `CC(=O)N1CCCC(C(=O)N2CCN(Cc3cc(C)on3)CC2)C1` (stereo not drawn), with 71.2%; and `Cc1nn(-c2ccccn2)c2c1C(c1cnn(C)c1)SCC(=O)N2` (stereo not drawn), with 41.5%; and `Cn1cnnc1CN1CCC2(CCCN(C3CCCC3)C2=O)C1` (stereo not drawn), with -15.6%.
Then `O=C1c2c(O)cc(O)cc2O[C@@H](c2ccc(O)cc2)[C@@H]1O`, with 70.8%; and `CCc1nc(C2CCCN(C(=O)NC3CC3)C2)no1` (stereo not drawn), with -81.1%.
With `Cc1nc(C)n(C2CCCN(C(=O)CCCc3ccccn3)C2)n1` (stereo not drawn), the INHIBITION is -11.9%.
As to `Cc1ccc(C2=CCN(C(=O)C3CCN(C)C(=O)C3)CC2)cc1` (stereo not drawn), the INHIBITION worked out at -14.7%.
As for `COc1ccc(C[C@H]2CN(C(=O)CS(C)(=O)=O)CC[C@H]2OC)cc1`, the INHIBITION is given as 33.4%.
Then `CC(C(=O)Nc1ccnn1C(C)C)N1CCN(Cc2ccccc2)CC1` (stereo not drawn), with -8.07%; and `CNc1nc2cn(CCc3ccc(Cl)cc3)c(=O)c-2c[nH]1`, with -15.5%; and `O=C(Nc1nc2c(s1)CCC2)c1cccnc1N1CCOCC1`, with 34%.
In the case of `CC(C)=CCN1CCN(Cc2nccn2C)[C@H]2CS(=O)(=O)C[C@H]21`, the INHIBITION is recorded as 23.9%.
Then `CC(=O)N1C[C@H]2CCCN(c3ncc(C)cn3)[C@H]2C1`, with 45.8%.
Then `CC(C)(C)NC(=O)CN1CCCN(Cc2cc(C#N)ccc2F)CC1`, with -24.9%.
Consider `Cc1nc(C)n(CC2CCCN(Cc3cn4c(C)cccc4n3)C2)n1` (stereo not drawn), for which the INHIBITION was determined as 5.03%.
Take `CCS(=O)(=O)N1CCN(C(C)(C)CO)CC1`: the INHIBITION is given as 11%.
For `O=c1cc(N2CCCC2)cnn1Cc1noc(C2CCCO2)n1` (stereo not drawn) the value was 47.1%.
Then `COc1ccccc1C1SCC(=O)Nc2n[nH]cc21` (stereo not drawn), with 42.6%.
For `CN(C)C(=O)CN1C[C@H]2CC[C@@H](C1)N(Cc1ccccc1C#N)C2` the value was 41.5%; for `Cn1cc(C2SCC(=O)Nc3c2c(=O)[nH]n3C2CCOCC2)cn1` (stereo not drawn), -70.7%.
`O=c1c2cc3c(cc2nnn1Cc1ccccc1Cl)OCCO3`: the INHIBITION amounted to 57.3%.
Regarding `Cc1cc(O)ncc1NS(=O)(=O)c1cccc(F)c1F`, the INHIBITION was 69.9%.
Consider `Cc1cc(C(=O)N[C@H](C)c2onc(-c3cccnc3)c2C(=O)O)c(C)o1`, for which the INHIBITION is listed as -30.7%.
On to `CCn1cc(-c2cc(C(F)F)nc3sc(C(N)=O)c(N)c23)c(C)n1`, for which the INHIBITION was -35.4%.
Then `CCOCC(=O)NC1(c2cccc(Br)c2)CC1`, with 45.1%; and `CCCc1nc(Cn2c(=O)n(C)c3ccccc32)no1`, with 29.4%; and `Cc1cc(C[C@@H]2CCC[C@H]2NCc2ccc(C(F)(F)F)cc2)on1`, with 41.2%.
Take `COc1ccc(S(=O)(=O)N2CCc3ccc(F)cc32)cc1C(=O)O`: the INHIBITION was 15.3%.
For `CC1(Cc2ccc(Cl)cc2)Cc2cc(CCC(=O)O)ccc2O1` (stereo not drawn) the value was -29.4%; for `Cn1ccc(C(=O)NCc2ccc(N3CCCCC3)nc2)cc1=O`, 46.2%; for `O=C(c1cnccn1)N1CCc2ncc(CN3CCOCC3)n2CC1`, 48.6%.
Then `CC(=O)Cn1nc(-c2ccccc2F)ccc1=O`, with 64.2%; and `CNc1cc(C2CN(C(=O)c3cnn(C)c3)CCO2)nc(C)n1` (stereo not drawn), with 25.8%; and `N#Cc1cccc(OCCN2CCCC2C(=O)NCC(F)(F)F)c1` (stereo not drawn), with 2.93%.
For `Cc1c(-c2cc(C(F)(F)F)nc(N3CCC(N)CC3)n2)cnn1C`, the INHIBITION was determined as 50.8%.
Then `COc1ccc(-c2cc(C3CC3)c(C#N)c(N)n2)cc1F`, with -60.9%.
`CCCc1noc(CCC(=O)N2CCCCC2Cn2cc(C)cn2)n1` (stereo not drawn): the INHIBITION is given as 28.3%.
Consider `O=C(C1CCCC1)N1CC2(CCNC2)OCc2ccccc21` (stereo not drawn), for which the INHIBITION was 11%.
Turning to `O=C(C1CCOC1)N1CCc2ncnc(NC3CCC3)c2CC1` (stereo not drawn), the INHIBITION is 51.3%.
Take `Cc1cscc1C(=O)Nc1cc(CSCCO)ccn1`: the INHIBITION is 52.2%.
Consider `CC(C1CC1)N(C)C(=O)c1ccc(-n2ncc(C#N)c2N)cc1` (stereo not drawn), for which the INHIBITION was -61.4%.
`CS(=O)(=O)NCC1CCCN(Cc2ccc(F)c3cccnc23)C1` (stereo not drawn): the INHIBITION is reported as 18.5%.
For `O=C1CCC(=O)N1c1nn(Cc2ccccc2Cl)cc1Cl` the value was 20.4%; for `CN1CCN(C2CCN(CCOc3ccc(C#N)cc3)CC2)C1=O`, 41.5%; for `Cn1cc(CCNC(=O)N2CCCC(Cc3nccn3C)C2)cn1` (stereo not drawn), 33%.
Then `CN(C)C1CCCN(C(=O)NCc2ccccc2-n2cccn2)C1` (stereo not drawn), with 21.5%; and `Cc1nc(N2Cc3cnn(Cc4ccc(F)cc4)c3C2)no1`, with 12.8%.
Then `Cc1occc1C(=O)N1CCn2c(Cn3cncn3)cnc2C1C` (stereo not drawn), with 6.55%.
Regarding `Cn1ccnc1CN1CCCC(CCCc2ccccn2)(C(N)=O)C1` (stereo not drawn), the INHIBITION is recorded as 10.9%.
Regarding `Cn1cc(CC2CCN(C(=O)NCc3csc(C4CC4)n3)C2)cn1` (stereo not drawn), the INHIBITION is recorded as 11.8%.
With `c1coc(CN2C[C@@H]3CCCO[C@@H]3[C@H](N3CCCC3)C2)c1`, the INHIBITION came out at 24.5%.
For `Cc1cnc(N2CC3(CCN(S(=O)(=O)C4CC4)C3)C2)nc1` the value was 40.3%.
Then `COc1ccc(-c2nc3c([nH]2)CCNC3)c(OC)c1OC`, with 28.7%; and `CCOC(=O)[C@H]1[C@@H](O)C(=O)N(C)C12CCN(C(=O)OCC)CC2`, with 20%.
As for `NC(=O)CC1CC2(CCNCC2)c2cc(F)ccc21` (stereo not drawn), the INHIBITION came to 59.3%.
For `CC(C)OCc1ncn2c1CN(CCO)CCC2` the value was 0.804%; for `Fc1ccc(OCCNCCn2cccn2)cc1`, 0.914%; for `CC(C)NC(=O)COc1ccc(-c2nc(C(C)C)no2)cc1`, 10.7%.
`COCCO[C@H]1CCN(c2cc(OC)ncn2)[C@H]1Cc1ccncc1`: the INHIBITION came out at -39.2%.
On to `CNS(=O)(=O)CC(=O)N(C1CC1)C1Cc2ccccc2C1`, for which the INHIBITION turned out to be 32%.
In the case of `CCc1ncc2c(n1)CN(CC(=O)Nc1nncs1)CC2`, the INHIBITION came out at 33.8%.
Consider `CCOc1cc(C(=O)N2CCN(CC)CC2)cc2occc12`, for which the INHIBITION was 9.32%.
For `Cc1ccc2c(c1)OCCN2C(=O)c1ccc(=O)n(C)c1` the value was 8.48%.
On to `CC(C)CN(C)c1ccc(C(=O)N2CCCC2c2cnn(C)c2)cn1` (stereo not drawn), for which the INHIBITION came out at 52.1%.
Consider `CCc1oc(C(=O)NC(C)Cc2cnccn2)cc1CN1CCCC1` (stereo not drawn), for which the INHIBITION is on record as 30%.
In the case of `CN1CCOC(CNCc2c(Cl)nc3ccccn23)C1` (stereo not drawn), the INHIBITION was determined as -2.43%.
For `Cc1ccc(CNC(=O)NC(C)CN2CCOCC2)s1` (stereo not drawn) the value was 14%; for `Cc1nc(N2CCCC2)nc2c1CCN(C(=O)c1ccoc1C)CC2`, 3.17%; for `COc1ccc(-c2cn(CCn3c(C)cc(C)nc3=O)nn2)cn1`, 51.4%.
Then `O=c1cc(Cn2ccnc2)nc2n1CCCN(Cc1ccc(F)cc1)C2`, with -3.52%; and `CCn1cnnc1C1CCN(C(=O)CCCOc2ccccc2)CC1`, with 60.9%; and `COCC(=O)N(C)Cc1nc(N(C)C)ncc1-c1ccncc1`, with -3.53%.
For `CN(C)S(=O)(=O)N1CCC2(CC1)CC(OCC1CC1)CO2` (stereo not drawn) the value was 28.2%; for `COc1cccc(-c2noc(-c3ccc(NCCCN)nc3)n2)c1OC`, 46.7%; for `COc1ccc(S(=O)(=O)NCC(O)c2sccc2C)cc1Cl` (stereo not drawn), 51.7%.
For `CN(C)C(=O)COCc1cncc2c1CCN(Cc1cnn(C)c1)C2`, the INHIBITION is 23.5%.
Then `CC(C)c1n[nH]c(C2CN(C(=O)c3cnccn3)CCO2)n1` (stereo not drawn), with 48.4%.
Regarding `CN(C)C(=O)COC[C@]12COC[C@H]1CN(C1CCCC1)C2`, the INHIBITION was 56.6%.
Then `C1CCN(CCO[C@@H]2CC[C@H]3[C@H]2OCCN3CC2CCOCC2)C1`, with 34.4%.

For the origin of these results see ChEMBL document CHEMBL4513216, “Probing the Open Global Health Chemical Diversity Library for Multistage-Active Starting Points for Next-Generation Antimalarials” (ACS Infect Dis, 2020).
